# In PubChem BioAssay AID1159580 (chemical genetic matrix, 2015):
# The whole screen tested about 5,500 compounds, of which about 2,000 (36%) were called active. About 18% were inconclusive and are not listed. The list shows a part of the results. Unmarked numbers belong to inactive results. No stated cut-off is given here; in the data, active means normalized growth mostly below about 0.91 (no sharp cut-off); inconclusive means no clear call, values can overlap the other calls; inactive means mostly above about 0.92.
# Assay: chemical genetic growth profiling, strain panel (AID 1159580);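 further: tested at 20 µM; growth read once vehicle control cultures reached saturation at 30 °C; 1 = growth at the plate median or of vehicle wells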
# Conditions: growth OD
compound,measurement,setting,value
CC[C@@]1(O)C(=O)OCc2c1cc1n(c2=O)Cc2cc3cc(O)ccc3nc2-1,normalized growth,"S. cerevisiae deletion strains, locus YKL068W, stronger effect = lower value",0.996
same,normalized growth,"S. cerevisiae deletion strains, locus YKL085W, strain MDH1 (second series), stronger effect = lower value",1.01
same,normalized growth,"S. cerevisiae deletion strains, locus YKL085W, strain MDH1, stronger effect = lower value",1.01
same,normalized growth,"S. cerevisiae deletion strains, locus YKL160W, strain elf1, stronger effect = lower value",1.02
same,normalized growth,"S. cerevisiae deletion strains, locus YKL190W, strain CNB1, stronger effect = lower value",1.02
same,normalized growth,"S. cerevisiae deletion strains, locus YKR001C, strain vps1, stronger effect = lower value",1
same,normalized growth,"S. cerevisiae deletion strains, locus YKR026C, strain gcn3, stronger effect = lower value",0.997
same,normalized growth,"S. cerevisiae deletion strains, locus YKR091W, strain srl3, stronger effect = lower value",1.01
same,normalized growth,"S. cerevisiae deletion strains, locus YLL001W, strain dnm1, stronger effect = lower value",1
same,normalized growth,"S. cerevisiae deletion strains, locus YLL026W, stronger effect = lower value",1.02
same,normalized growth,"S. cerevisiae deletion strains, locus YLL041C, strain sdh2, stronger effect = lower value",1.02
same,normalized growth,"S. cerevisiae deletion strains, locus YLR027C, strain aat2, stronger effect = lower value",1
same,normalized growth,"S. cerevisiae deletion strains, locus YLR039C, strain RIC1, stronger effect = lower value",1.03
same,normalized growth,"S. cerevisiae deletion strains, locus YLR058C, strain SHM2, stronger effect = lower value",1.02
same,normalized growth,"S. cerevisiae deletion strains, locus YLR102C, strain apc9, stronger effect = lower value",0.992
same,normalized growth,"S. cerevisiae deletion strains, locus YLR113W, strain HOG1, stronger effect = lower value",0.942
same,normalized growth,"S. cerevisiae deletion strains, locus YLR221C, strain rsa3, stronger effect = lower value",0.966
same,normalized growth,"S. cerevisiae deletion strains, locus YLR258W, strain gsy2, stronger effect = lower value",1.03
same,normalized growth,"S. cerevisiae deletion strains, locus YLR262C, strain YPT6 (second series), stronger effect = lower value",0.984
same,normalized growth,"S. cerevisiae deletion strains, locus YLR262C, strain YPT6, stronger effect = lower value",1.04
same,normalized growth,"S. cerevisiae deletion strains, locus YLR268W, strain sec22, stronger effect = lower value",0.96
same,normalized growth,"S. cerevisiae deletion strains, locus YLR320W, strain mms22, stronger effect = lower value",0.884
same,normalized growth,"S. cerevisiae deletion strains, locus YLR330W, strain CHS5, stronger effect = lower value",1.02
same,normalized growth,"S. cerevisiae deletion strains, locus YLR342W, strain FKS1 (second series), stronger effect = lower value",0.995
same,normalized growth,"S. cerevisiae deletion strains, locus YLR342W, strain FKS1, stronger effect = lower value",1.01
same,normalized growth,"S. cerevisiae deletion strains, locus YLR357W, strain rsc2, stronger effect = lower value",1.03
same,normalized growth,"S. cerevisiae deletion strains, locus YLR370C, strain arc18, stronger effect = lower value",1.01
same,normalized growth,"S. cerevisiae deletion strains, locus YLR371W, strain rom2, stronger effect = lower value",0.994
same,normalized growth,"S. cerevisiae deletion strains, locus YLR384C, strain iki3, stronger effect = lower value",1.02
same,normalized growth,"S. cerevisiae deletion strains, locus YLR418C, strain cdc73, stronger effect = lower value",1.02
same,normalized growth,"S. cerevisiae deletion strains, locus YML016C, strain PPZ1, stronger effect = lower value",1.02
same,normalized growth,"S. cerevisiae deletion strains, locus YML032C, strain rad52, stronger effect = lower value",0.407 (active)
same,normalized growth,"S. cerevisiae deletion strains, locus YML120C, strain ndi1, stronger effect = lower value",0.995
same,normalized growth,"S. cerevisiae deletion strains, locus YML124C, strain tub3, stronger effect = lower value",0.983
same,normalized growth,"S. cerevisiae deletion strains, locus YMR058W, strain fet3, stronger effect = lower value",1.01
same,normalized growth,"S. cerevisiae deletion strains, locus YMR078C, strain ctf18, stronger effect = lower value",0.947
same,normalized growth,"S. cerevisiae deletion strains, locus YMR125W, strain sto1, stronger effect = lower value",1.03
same,normalized growth,"S. cerevisiae deletion strains, locus YMR129W, stronger effect = lower value",1.02
same,normalized growth,"S. cerevisiae deletion strains, locus YMR205C, strain PFK2, stronger effect = lower value",0.98
same,normalized growth,"S. cerevisiae deletion strains, locus YMR223W, strain ubp8, stronger effect = lower value",0.981
same,normalized growth,"S. cerevisiae deletion strains, locus YMR231W, strain pep5, stronger effect = lower value",1
same,normalized growth,"S. cerevisiae deletion strains, locus YMR263W, strain SAP30, stronger effect = lower value",1.03
same,normalized growth,"S. cerevisiae deletion strains, locus YMR307W, strain GAS1, stronger effect = lower value",1.03
same,normalized growth,"S. cerevisiae deletion strains, locus YNL067W, strain RPL9B, stronger effect = lower value",1.01
same,normalized growth,"S. cerevisiae deletion strains, locus YNL071W, strain lat1, stronger effect = lower value",1.02
same,normalized growth,"S. cerevisiae deletion strains, locus YNL128W, strain TEP1, stronger effect = lower value",1.02
same,normalized growth,"S. cerevisiae deletion strains, locus YNL183C, strain NPR1, stronger effect = lower value",0.91
same,normalized growth,"S. cerevisiae deletion strains, locus YNL209W, strain ssb2, stronger effect = lower value",1.03
same,normalized growth,"S. cerevisiae deletion strains, locus YNL233W, strain BNI4, stronger effect = lower value",1.01
same,normalized growth,"S. cerevisiae deletion strains, locus YNL248C, strain rpa49, stronger effect = lower value",1.03
same,normalized growth,"S. cerevisiae deletion strains, locus YNL250W, strain rad50, stronger effect = lower value",0.429 (active)
same,normalized growth,"S. cerevisiae deletion strains, locus YNL271C, strain bni1, stronger effect = lower value",0.991
same,normalized growth,"S. cerevisiae deletion strains, locus YNL298W, strain CLA4, stronger effect = lower value",0.992
same,normalized growth,"S. cerevisiae deletion strains, locus YNL307C, strain MCK1, stronger effect = lower value",0.979
same,normalized growth,"S. cerevisiae deletion strains, locus YNL322C, strain KRE1 (second series), stronger effect = lower value",1.06
same,normalized growth,"S. cerevisiae deletion strains, locus YNL322C, strain KRE1, stronger effect = lower value",1.01
same,normalized growth,"S. cerevisiae deletion strains, locus YNR049C, strain mso1, stronger effect = lower value",1
same,normalized growth,"S. cerevisiae deletion strains, locus YNR052C, strain pop2, stronger effect = lower value",0.997
same,normalized growth,"S. cerevisiae deletion strains, locus YOL012C, strain htz1",0.802
same,normalized growth,"S. cerevisiae deletion strains, locus YOL147C, strain pex11, stronger effect = lower value",0.983
same,normalized growth,"S. cerevisiae deletion strains, locus YOR001W, strain rrp6, stronger effect = lower value",0.967
same,normalized growth,"S. cerevisiae deletion strains, locus YOR061W, strain CKA2, stronger effect = lower value",1.02
same,normalized growth,"S. cerevisiae deletion strains, locus YOR069W, strain VPS5, stronger effect = lower value",1.02
same,normalized growth,"S. cerevisiae deletion strains, locus YOR070C, strain gyp1, stronger effect = lower value",1.01
same,normalized growth,"S. cerevisiae deletion strains, locus YOR080W, strain dia2, stronger effect = lower value",1.01
same,normalized growth,"S. cerevisiae deletion strains, locus YOR083W, strain WHI5, stronger effect = lower value",1
same,normalized growth,"S. cerevisiae deletion strains, locus YOR106W, strain vam3, stronger effect = lower value",1.03
same,normalized growth,"S. cerevisiae deletion strains, locus YOR136W, strain idh2, stronger effect = lower value",0.971
same,normalized growth,"S. cerevisiae deletion strains, locus YOR144C, strain elg1, stronger effect = lower value",0.988
same,normalized growth,"S. cerevisiae deletion strains, locus YOR184W, strain ser1, stronger effect = lower value",0.972
same,normalized growth,"S. cerevisiae deletion strains, locus YOR231W, strain MKK1, stronger effect = lower value",0.951
same,normalized growth,"S. cerevisiae deletion strains, locus YOR265W, strain rbl2, stronger effect = lower value",0.984
same,normalized growth,"S. cerevisiae deletion strains, locus YOR270C, strain vph1, stronger effect = lower value",1.03
same,normalized growth,"S. cerevisiae deletion strains, locus YOR290C, strain snf2, stronger effect = lower value",1.03
same,normalized growth,"S. cerevisiae deletion strains, locus YOR316C, strain cot1, stronger effect = lower value",0.987
same,normalized growth,"S. cerevisiae deletion strains, locus YPL051W, strain arl3, stronger effect = lower value",1
same,normalized growth,"S. cerevisiae deletion strains, locus YPL055C, strain LGE1, stronger effect = lower value",1.02
same,normalized growth,"S. cerevisiae deletion strains, locus YPL078C, strain atp4, stronger effect = lower value",1.04
same,normalized growth,"S. cerevisiae deletion strains, locus YPL106C, strain sse1, stronger effect = lower value",1.06
same,normalized growth,"S. cerevisiae deletion strains, locus YPL240C, strain hsp82, stronger effect = lower value",1.01
same,normalized growth,"S. cerevisiae deletion strains, locus YPL241C, strain CIN2, stronger effect = lower value",1.01
same,normalized growth,"S. cerevisiae deletion strains, locus YPL256C, strain CLN2, stronger effect = lower value",0.945
same,normalized growth,"S. cerevisiae deletion strains, locus YPR119W, strain clb2, stronger effect = lower value",0.982
same,normalized growth,"S. cerevisiae deletion strains, locus YPR141C, strain kar3, stronger effect = lower value",0.999
same,normalized growth,"S. cerevisiae deletion strains, locus YPR163C, strain tif3, stronger effect = lower value",0.991
same,normalized growth,"S. cerevisiae deletion strains, locus YPR167C, strain met16, stronger effect = lower value",0.987
same,normalized growth,"S. cerevisiae deletion strains, strain wtn01, stronger effect = lower value",0.97
same,normalized growth,"S. cerevisiae strains, strain wild type, stronger effect = lower value",1.02
